Assay results reported in PubChem BioAssay AID504332 (National Center for Advancing Translational Sciences (NCATS), 2011).
Hit rate of the full screen: of about 350,000 compounds, about 31,000 (8.9%) were called active. Another 15% or so got no clear call; they are omitted. The call rests on the fitted dose curve; in most records, active means well fitted inhibition curve with a large enough effect; inconclusive means small, poorly fitted or top-dose-only effect; inactive means no such curve, though single readings can be large or run the other way. The full list was thinned out, with actives kept by preference.

What follows are compounds tested against Histone-lysine N-methyltransferase EHMT2 (Homo sapiens) (UniProt Q96KQ7) (assay: qHTS Assay for Inhibitors of Histone Lysine Methyltransferase G9a). Settings: G9a H3K9 monomethylation, AlphaScreen, 2 h; series mostly up to 59 µM; activity, negative = inhibition: at the top concentration.
In short: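 Methyltransferase reactions run at room temperature for 2 h (20 nM enzyme, 500 nM biotin-H3K9 peptide, 20 uM SAM) after a 15 min compound preincubation; product detected by AlphaScreen beads and anti-H3K9me1 antibody.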
Further: nearly all actives have a fitted effect of over 75% in size.
On the % scale 0 is the no-effect control and ±100 the full control effect; potency means the concentration at half of the fitted maximal effect.

Chain of Histone-lysine N-methyltransferase EHMT2 (Homo sapiens) (Q96KQ7 913-1193 limits assumed): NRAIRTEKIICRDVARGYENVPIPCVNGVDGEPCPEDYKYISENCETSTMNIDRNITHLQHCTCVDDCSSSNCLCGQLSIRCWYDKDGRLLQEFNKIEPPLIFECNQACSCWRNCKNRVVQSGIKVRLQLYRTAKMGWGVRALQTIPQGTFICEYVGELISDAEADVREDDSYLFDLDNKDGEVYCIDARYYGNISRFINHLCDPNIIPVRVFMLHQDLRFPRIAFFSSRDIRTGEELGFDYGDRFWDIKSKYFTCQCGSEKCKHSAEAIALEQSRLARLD

activity, negative = inhibition, inactive:
COC(=O)c1c(NC(=O)c2cc(=O)c3c(C)cc(C)cc3o2)sc2c1CCCC2 -3.65%
O=C(Nc1ccc2nc(SCCOc3ccccc3Cl)sc2c1)c1ccco1 -31.5%
Cn1c(=O)c(=O)n(C)c2cc(S(=O)(=O)NCCc3ccccc3)ccc21 29.1% [at 0.501 µM]
Cc1cc(=O)[nH]c(SCC(N)=O)c1C#N 9.52% [at 2.33 µM]
CC(=O)c1cccc(NC(=O)CSc2nc3c(c(=O)[nH]2)CCC3)c1 -8.01%
Cc1ccc(N(C(=O)c2snc(C(N)=O)c2N)C(C(=O)NCC2CCCO2)c2c[nH]c3ccccc23)cc1 (configuration not stated) 3.25% [at 102 µM]
CCN1C(=NCCc2cccnc2)N[C@@H](c2ccccc2)[C@H](C(=O)OC)[C@H]1C -5.2% [at 12.7 µM]
CS(=O)(=O)N1CCN=C1SCc1ccc(F)cc1 53.4% [at 102 µM]
O=C1C=C(c2cccc(Cl)c2)C[C@@H](c2ccc(F)cc2)C1 6.54% [at 0.501 µM]
O=C1CC(c2ccccc2)C(=O)N1c1cccc(O)c1 (configuration not stated) -7.63%
CCOc1ccccc1NC(=O)Cn1c2ncccc2c(=O)n1-c1ccc(C)c(C)c1 14%
CCCc1cc(=O)oc2cc(OCC(=O)Nc3ccc(CN4CCOCC4)cc3)c(Cl)cc12 3.1% [at 0.501 µM]
NC(=O)C1CCN(C(=O)c2ccc(F)c(S(=O)(=O)N3CCOCC3)c2)CC1 2.82% [at 2.33 µM]
COC(=O)c1cc(NC(=O)CCS(=O)(=O)c2cc(Br)cc3c2N(C(=O)C2CC2)CC3)cc(C(=O)OC)c1 0.579%
O=C(CSc1nc2ccccc2s1)Nc1ccc(C(=O)O)cc1 -6.27%
COc1ccc(C(=O)OC(C)C(=O)NC2CCCC2)cc1S(=O)(=O)N1CCOCC1 (configuration not stated) 22.8% [at 12.7 µM]
CCc1ccccc1N(C)C(=O)C1CCCN(c2ncnc3onc(-c4ccc(F)cc4)c23)C1 (configuration not stated) -6.79%
COc1ccc(-c2c(C)c3ccc(O)c(CN4CCN(C)CC4)c3oc2=O)cc1OC 6.72%
Cc1cc(NS(=O)(=O)c2ccc3oc(=O)c4ncn(C)c4c3c2)ccc1Br 10.1%
Oc1ccc2nc(Cc3ccccc3)[nH]c2c1 -45.3% [at 12.7 µM]
CN(CC(=O)Nc1ccc(F)c(F)c1F)C(=O)Cn1cnc2c1c(=O)n(C)c(=O)n2C 25.9% [at 12.7 µM]
COc1ccc(NS(=O)(=O)c2ccc(NC(=S)NC(=O)CC(C)C)cc2)cc1 -29.8% [at 12.7 µM]
CCOC(=O)c1c(NC(=O)CSc2nnc(CNc3ccc(C)cc3C)o2)sc(C)c1C 3.71%
O=C(Nc1n[nH]c(C(F)(F)F)n1)c1cccs1 0.152% [at 102 µM]
COc1ccc(S(=O)(=O)c2c(Nc3ccc(C)cc3)sc(C(=O)c3ccc(C)cc3)c2N)cc1 9.77%
CCC(=O)Nc1ccc(C)cc1-c1nc2ccccc2n(Cc2ccccc2)c1=O -34%
Cc1ccc(C(=O)COC(=O)C(Cc2c[nH]c3ccccc23)NC(=O)c2ccc(Br)cc2)cc1 (configuration not stated) -5.2%
O=C(Cn1nnc(-c2ccccc2)n1)NC(=O)NC1CCCC1 14.2%
Cc1nnc(SCC(=O)NCc2ccccc2Cl)c2nn(-c3ccccc3)c(C)c12 -24.3%
CC(C)(C)c1cc(=O)n2c(nc3ccccc32)[nH]1 11.1% [at 102 µM]
COc1ccc(NC(=O)N2CCCn3nc(C)cc32)cc1OC 5.44%
CCC(=O)N1c2ccccc2CC1C(=O)N1CCN(c2ccccc2F)CC1 (configuration not stated) 0.329% [at 12.7 µM]
Cc1cccc(NC(=O)Nc2ccc(OCc3ccccc3)cc2)n1 8.02% [at 2.33 µM]
CCC(C)N(C(=O)Cn1nc(C)c([N+](=O)[O-])c1C)C1CCS(=O)(=O)C1 (configuration not stated) -29.5% [at 102 µM]
C=CCOc1ccc(/C=C2\SC(=S)N(CCC(=O)O)C2=O)cc1 -6.64%
COCC(C)N=CC1=C(O)CC(C)(C)CC1=O (configuration not stated) 10.1%
Cc1ccccc1C(=O)Nc1nnc(S(=O)(=O)N(C)c2ccc(Cl)cc2)s1 -0.311%
COc1ccc2[nH]c(C(=O)N3CCN(C)CC3)c(C)c2c1 18.9% [at 102 µM]
CCOc1ccccc1NC(=O)C1CCCN(S(=O)(=O)c2cn(C)cn2)C1 (configuration not stated) 11.6%
O=C(CSCc1c(Cl)cccc1Cl)NN1C(=O)c2ccccc2C1=O -11.1% [at 2.33 µM]
O=C(NC(=O)N1CCOCC1)c1ccccc1 -4.57%
COc1cc2ccccc2cc1C(=O)Nc1cccc(-c2nc3ccccc3o2)c1 -49.4%
O=C(NCCC1CCCCN1S(=O)(=O)c1ccc(F)cc1)C(=O)NC1CC1 (configuration not stated) 16.1% [at 0.501 µM]
Cc1ccc(C2=NN(C(=O)COc3ncnc4ccccc34)C(c3ccco3)C2)cc1 (configuration not stated) 10.3% [at 102 µM]
COc1ccc2c(c1OC)C(=O)OC2c1c(O)nc(SC)n(-c2ccccc2)c1=O (configuration not stated) 4.51% [at 12.7 µM]
Cc1ccc(CNS(=O)(=O)c2ccc(-c3cc(C(F)(F)F)on3)s2)cc1 -5.27%
CC(C)(C)n1ncc2c(=O)n(Cc3c(Cl)cccc3Br)cnc21 -12.6% [at 2.33 µM]
Cc1c(NS(=O)(=O)c2cc(C(=O)NCCc3ccc(F)cc3)cc(Cl)c2Cl)c(=O)n(-c2ccccc2)n1C -13.8% [at 102 µM]
C#CCOCCOCCOCCNc1nc(N2CCN(C(=O)CCCCCCCCCCNC(=O)[C@H](CCCCN)n3cc(C)nn3)CC2)nc(N2CCN(C(=O)CCCCCCCCCCNC(=O)[C@H](CO)n3cc(CCCSC)nn3)CC2)n1 -8.81% [at 2.33 µM]
CC(=O)Nc1ccc(S(=O)(=O)N2CCN(c3ccccc3)CC2)cc1 1.17%
COC(=O)c1ccccc1NC(=O)Cn1c(=O)n(-c2cccc(C(F)(F)F)c2)c(=O)c2c(C)c(C)sc21 -5.38%
CCc1ccccc1OCC(=O)Nc1ccc(C)c(S(=O)(=O)N2CCCCCC2)c1 18.3% [at 12.7 µM]
CC(C)c1ccc(NC(=O)Cn2c3ncccc3c(=O)n2-c2ccccc2)cc1 7.51%
O=C(CN1CCOC1=O)N1CCCC(Nc2ccc(F)c(F)c2)C1 (configuration not stated) 10.1%
COc1cc(OC)cc(C(=O)NNC(=O)CCOc2ccccc2OC)c1 10.9%
Cc1ccc2nc(-c3ccc(Br)cc3)cn2c1 -9% [at 102 µM]
COc1ccc(CN2CCc3nc(Nc4ccccc4)ncc3C2)c(OC)c1OC -1.92%
COc1cccc(CNCCSc2nnnn2C)c1OCc1ccccc1Cl -3.67%
Cc1nc(-c2ccc(F)cc2)c(CC(=O)Nc2cccc(S(=O)(=O)N3CCOCC3)c2)s1 9.73% [at 0.501 µM]
CCn1c2ccccc2c2nnc(N3CCN(c4cc(C)ccc4C)CC3)nc21 -21.8%
Cc1nnc(SCC(=O)N2CCc3ccccc32)n1-c1ccccc1 -14.8%
COc1ccc(-c2cn(-c3ccc(C)cc3)c(=O)n2CC(=O)Nc2ccc(OC)c(OC)c2)cc1 -42.8%
Cc1ccc(N2C(=O)CC(N3CCSCC3)C2=O)c(C)c1 (configuration not stated) -5.6% [at 102 µM]
O=C(CSc1nccn1Cc1ccc(F)cc1)NCc1ccccc1 -3.68%
Cc1cccc(C)c1NC(=O)CNC(=O)C1CCCC1 26.8% [at 12.7 µM]
CC(C)c1ccc(NC(=O)Cn2nnc(C(=O)NCCc3ccccc3)c2N)cc1 -34%
O=C(OCN1C(=O)c2ccccc2C1=O)/C(=C\c1ccco1)NC(=O)c1ccccc1 -8.62%
O=C(O)CCC(=O)NCc1ccc(C(=O)O)cc1 -34% [at 102 µM]
COc1ccc(Cl)cc1NC(=O)CSc1nc2ccccc2c2nc(-c3ccccc3)nn12 -3.83%
CCC(=O)c1ccc(OC(=O)/C=C/c2cc(OC)c(OC)c(OC)c2)cc1 10.6% [at 102 µM]
COc1ccc(C(CNC(=O)c2ccc(S(=O)(=O)Nc3ccccc3C)cc2)N2CCOCC2)cc1 (configuration not stated) 19% [at 2.33 µM]
COc1ccc(C(=O)N/N=C2\CCS(=O)(=O)c3ccc(F)cc32)cc1OC 27.4% [at 12.7 µM]
CN(C(=O)CSc1nc2ccc(NC(=O)COc3ccccc3)cc2s1)c1ccccc1 -35%
CN(Cc1nc2ccccc2s1)C(=O)c1ccc(F)cc1 -9.17% [at 102 µM]
Cc1ccc(NC(=O)CN(C)C(=O)c2ccc(Br)o2)cc1 -5.82% [at 102 µM]
CCN(CC)S(=O)(=O)c1cc(C(=O)Nc2ccccn2)ccc1C -27.2% [at 12.7 µM]
O=C(CN1CCN(Cc2ccccc2)CC1)NC(c1ccccc1)c1ccccc1 -128%

Potency, active:
CCOC(=O)c1c(NC(=S)NC)sc2c1CCCC2 11.2 µM
Fc1ccccc1/C=C1\CCCC2=C1Nc1ncnn1C2c1ccccc1F (configuration not stated) 35.5 µM
Cc1ccc(C)c2[nH]c(=O)c(CN(Cc3cccnc3)C(=S)NCc3ccco3)cc12 50.1 µM
CCCc1[nH]nc2c1C(c1ccc(Br)s1)C(C#N)=C(N)O2 (configuration not stated) 50.1 µM
CCn1c(SC)nc(O)c(C(c2ccc(OC)c(O)c2)c2c(O)nc(SC)n(CC)c2=O)c1=O 10 µM
Cc1ccc2nc(-c3ccc(O)cc3)c(Nc3ccc4c(c3)OCO4)n2c1 3.55 µM
COc1ccc(-c2ccc(CNCCCN3CCOCC3)o2)cc1Cl 50.1 µM
CCCCN=C1N/C(=C\c2ccco2)C(=O)N1c1ccccc1 44.7 µM
CCCC(=O)N1c2ccc(-c3csc(N)n3)cc2CC1C (configuration not stated) 70.8 µM
CCN(CC)S(=O)(=O)c1cccc(-c2n[nH]c(=S)n2/N=C/c2ccc(C(=O)OC)cc2)c1 1.41 µM
Cc1ccc(Cl)cc1NC(=S)N(CCN(C)C)Cc1cccs1 39.8 µM
CC(=O)c1sc(N2C(=O)c3oc4ccccc4c(=O)c3C2c2ccc(C)cc2)nc1C (configuration not stated) 2 µM
N#CC1=C(N)Oc2c(sc3ccccc23)C1c1ccco1 (configuration not stated) 39.8 µM
Cc1ccc(-c2n[nH]c(=S)n2/N=C/c2cc3c(cc2[N+](=O)[O-])OCO3)cc1 1.26 µM
COc1cccc(NC(=O)C(Sc2nc3ccccc3c(=O)n2CC(C)C)c2ccccc2)c1 (configuration not stated) 79.4 µM
CC1(C)Oc2ccc3ccc(=O)oc3c2/C(=C/NCCO)C1=O 35.5 µM
CCOc1ccc(-n2c(SCC(=O)Nc3ccc(OC)cc3)nc3sc4c(c3c2=O)CCN(C)C4)cc1 39.8 µM
O=C(NCCCO)C(=O)Nc1c2c(nn1-c1ccc(F)cc1)CSC2 11.2 µM
CN(C)CCn1c(=S)[nH]c2ccc(Cl)cc2c1=O 50.1 µM
CCN(c1ccc(NC(=O)COC(=O)CCc2nc3ccccc3n2-c2ccccc2)cc1)C(C)C 15.8 µM
